# From PubChem BioAssay AID1159580 (chemical genetic matrix, 2015)
# Values joined by “and” are separate entries in the source; they are usually repeats but may differ in a detail not shown here. Equal entries are not always repeated. Screen size: about 5,500 compounds; about 2,000 (36%) were called active. Roughly 18% stayed inconclusive and do not appear here. Rule as the data show it: active = normalized growth mostly below about 0.91 (no sharp cut-off); inconclusive = no clear call, values can overlap the other calls; inactive = mostly above about 0.92. Some of the results follow.
# Assay: chemical genetic growth profiling, strain panel (AID 1159580);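 also: tested at 20 µM; growth read once vehicle control cultures reached saturation at 30 °C; 1 = growth at the plate median or of vehicle wells; lower values mean less growth of the strain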
# Conditions: S. cerevisiae deletion strains, growth OD
structure (smiles),measurement,setting,value
C/C(=C\CO)CC[C@H](C)CCC[C@H](C)CCCC(C)C,normalized growth,"locus YAL021C, strain ccr4, stronger effect = lower value",1.12 [resistant] (active)
same,normalized growth,"locus YAL026C, strain drs2, stronger effect = lower value",1.12 [resistant] (active)
same,normalized growth,"locus YAL030W, strain snc1, stronger effect = lower value",1.13 [resistant] (active)
same,normalized growth,"locus YBL061C, strain skt5, stronger effect = lower value",0.97 (inactive)
same,normalized growth,"locus YBR009C, strain hhf1, stronger effect = lower value",1.12 [resistant] (active)
same,normalized growth,"locus YBR021W, strain FUR4, stronger effect = lower value",1 (inactive)
same,normalized growth,"locus YBR023C, strain chs3, stronger effect = lower value",0.974 (inactive)
same,normalized growth,"locus YBR171W, strain sec66, stronger effect = lower value",1.11 (inactive)
same,normalized growth,"locus YBR229C, strain ROT2, stronger effect = lower value",1.04 (inactive)
same,normalized growth,"locus YBR231C, strain swc5, stronger effect = lower value",0.976 (inactive)
same,normalized growth,"locus YBR279W, strain paf1, stronger effect = lower value",0.993 (inactive)
same,normalized growth,"locus YCL011C, strain gbp2, stronger effect = lower value",1.14 [resistant] (active)
same,normalized growth,"locus YCL016C, strain dcc1, stronger effect = lower value",0.976 (inactive)
same,normalized growth,"locus YCL029C, strain bik1, stronger effect = lower value",1.08 (inactive)
same,normalized growth,"locus YCL061C, strain MRC1, stronger effect = lower value",1.11 [resistant] (active)
same,normalized growth,"locus YCL069W, strain vba3, stronger effect = lower value",1.11 [resistant] (active)
same,normalized growth,"locus YCR088W, strain abp1, stronger effect = lower value",1.12 [resistant] (active)
same,normalized growth,"locus YDL005C, strain med2, stronger effect = lower value",1.14 [resistant] (active)
same,normalized growth,"locus YDL035C, strain GPR1, stronger effect = lower value",1.07 (inactive)
same,normalized growth,"locus YDL040C, strain nat1, stronger effect = lower value",0.973 (inactive)
same,normalized growth,"locus YDL074C, strain BRE1, stronger effect = lower value",1.1 (inactive)
same,normalized growth,"locus YDL101C, strain DUN1, stronger effect = lower value",1.08 (inactive)
same,normalized growth,"locus YDL185W, strain tfp1, stronger effect = lower value",1.11 [resistant] (active)
same,normalized growth,"locus YDL192W, strain arf1, stronger effect = lower value",1.13 [resistant] (active)
same,normalized growth,"locus YDR001C, strain nth1, stronger effect = lower value",1.13 [resistant] (active)
same,normalized growth,"locus YDR069C, strain doa4, stronger effect = lower value",1.15 [resistant] (active)
same,normalized growth,"locus YDR101C, strain arx1, stronger effect = lower value",1.11 [resistant] (active)
same,normalized growth,"locus YDR137W, strain rgp1, stronger effect = lower value",0.93 (inactive)
same,normalized growth,"locus YDR150W, strain NUM1, stronger effect = lower value",1.1 [resistant] (active)
same,normalized growth,"locus YDR159W, strain sac3, stronger effect = lower value",1.05 (inactive)
same,normalized growth,"locus YDR162C, strain NBP2, stronger effect = lower value",1.11 (inactive)
same,normalized growth,"locus YDR195W, strain ref2",1.09 (inactive)
same,normalized growth,"locus YDR297W, strain sur2, stronger effect = lower value",1.13 [resistant] (active)
same,normalized growth,"locus YDR318W, strain mcm21, stronger effect = lower value",1.13 [resistant] (active)
same,normalized growth,"locus YDR334W, strain swr1, stronger effect = lower value",1.14 [resistant] (active)
same,normalized growth,"locus YDR335W, strain msn5, stronger effect = lower value",1.13 [resistant] (active)
same,normalized growth,"locus YDR388W, stronger effect = lower value",1.12 [resistant] (active)
same,normalized growth,"locus YDR392W, strain spt3, stronger effect = lower value",1.11 (inactive)
same,normalized growth,"locus YDR502C, strain sam2, stronger effect = lower value",1.16 [resistant] (active)
same,normalized growth,"locus YEL003W, strain gim4, stronger effect = lower value",1.13 [resistant] (active)
same,normalized growth,"locus YEL037C, strain rad23, stronger effect = lower value",1.13 [resistant] (active)
same,normalized growth,"locus YEL061C, strain CIN8 (second series), stronger effect = lower value",1.14 [resistant] (active)
same,normalized growth,"locus YEL061C, strain CIN8, stronger effect = lower value",1.09 [resistant] (active)
same,normalized growth,"locus YER015W, strain faa2, stronger effect = lower value",1.12 [resistant] (active)
same,normalized growth,"locus YER016W, strain bim1, stronger effect = lower value",0.97 (inactive)
same,normalized growth,"locus YER110C, stronger effect = lower value",1.14 [resistant] (active)
same,normalized growth,"locus YER111C, strain swi4, stronger effect = lower value",1.06 (inactive)
same,normalized growth,"locus YER155C, strain BEM2 (second series), stronger effect = lower value",1.07 (inactive)
same,normalized growth,"locus YER155C, strain BEM2, stronger effect = lower value",1.02 (inactive)
same,normalized growth,"locus YER167W, strain BCK2, stronger effect = lower value",1.01 (inactive)
same,normalized growth,"locus YFR010W, strain ubp6, stronger effect = lower value",1.18 [resistant] (active)
same,normalized growth,"locus YGL078C, strain dbp3, stronger effect = lower value",1.13 [resistant] (active)
same,normalized growth,"locus YGL086W, strain mad1, stronger effect = lower value",1.09 [resistant] (active)
same,normalized growth,"locus YGL167C, strain pmr1, stronger effect = lower value",0.962 (inactive)
same,normalized growth,"locus YGL173C, strain kem1, stronger effect = lower value",1.1 [resistant] (active)
same,normalized growth,"locus YGL227W, strain vid30, stronger effect = lower value",1.12 [resistant] (active)
same,normalized growth,"locus YGL240W, strain doc1, stronger effect = lower value",1.13 [resistant] (active)
same,normalized growth,"locus YGL248W, strain PDE1, stronger effect = lower value",1.06 (inactive)
same,normalized growth,"locus YGL253W, strain hxk2, stronger effect = lower value",1.12 [resistant] (active)
same,normalized growth,"locus YGR078C, strain PAC10, stronger effect = lower value",1.13 (inactive)
same,normalized growth,"locus YGR135W, strain pre9, stronger effect = lower value",1.15 [resistant] (active)
same,normalized growth,"locus YGR229C, strain SMI1, stronger effect = lower value",1.14 (inactive)
same,normalized growth,"locus YGR252W, strain gcn5, stronger effect = lower value",1.1 (inactive)
same,normalized growth,"locus YHR013C, strain ard1, stronger effect = lower value",0.945 (inactive)
same,normalized growth,"locus YHR027C, strain rpn1, stronger effect = lower value",1.14 [resistant] (active)
same,normalized growth,"locus YHR030C, strain SLT2, stronger effect = lower value",1.09 [resistant] (active) and 0.974 (inactive)
same,normalized growth,"locus YHR079C, strain IRE1 (second series), stronger effect = lower value",1.13 [resistant] (active)
same,normalized growth,"locus YHR079C, strain IRE1, stronger effect = lower value",0.966 (inactive)
same,normalized growth,"locus YHR094C, strain hxt1, stronger effect = lower value",1.14 [resistant] (active)
same,normalized growth,"locus YHR129C, strain ARP1, stronger effect = lower value",1.08 (inactive)
same,normalized growth,"locus YHR142W, strain chs7, stronger effect = lower value",1.09 (inactive)
same,normalized growth,"locus YHR200W, strain rpn10, stronger effect = lower value",1.13 [resistant] (active)
same,normalized growth,"locus YIL066C, strain RNR3, stronger effect = lower value",1.09 (inactive)
same,normalized growth,"locus YIL073C, strain SPO22, stronger effect = lower value",1.25 (inactive)
same,normalized growth,"locus YIL125W, strain kgd1, stronger effect = lower value",1.12 [resistant] (active)
same,normalized growth,"locus YIR030C, strain dcg1, stronger effect = lower value",1.13 [resistant] (active)
same,normalized growth,"locus YJL092W, strain hpr5, stronger effect = lower value",1.13 [resistant] (active)
same,normalized growth,"locus YJL095W, strain BCK1 (second series), stronger effect = lower value",1.02 (inactive)
same,normalized growth,"locus YJL095W, strain BCK1, stronger effect = lower value",1.1 (inactive) and 0.966 (inactive)
same,normalized growth,"locus YJL115W, strain asf1, stronger effect = lower value",1.14 [resistant] (active)
same,normalized growth,"locus YJL129C, strain trk1, stronger effect = lower value",1.09 (inactive)
same,normalized growth,"locus YJL134W, strain LCB3, stronger effect = lower value",1.09 [resistant] (active)
same,normalized growth,"locus YJL154C, strain vps35, stronger effect = lower value",1.13 [resistant] (active)
same,normalized growth,"locus YJL164C, strain tpk1, stronger effect = lower value",1.13 [resistant] (active)
same,normalized growth,"locus YJL166W, strain qcr8, stronger effect = lower value",1.13 [resistant] (active)
same,normalized growth,"locus YJL168C, strain set2, stronger effect = lower value",1.13 [resistant] (active)
same,normalized growth,"locus YJL187C, strain SWE1 (second series), stronger effect = lower value",1.1 (inactive)
same,normalized growth,"locus YJL187C, strain SWE1, stronger effect = lower value",1.07 (inactive)
same,normalized growth,"locus YJR043C, strain POL32, stronger effect = lower value",1.12 (inactive)
